From PubChem BioAssay (Tox21)
Unmarked numbers belong to inactive results. Records with an inconclusive call do not appear. Entries that show only a call come without a potency. The source made the active and inactive calls. Unless noted, calls come from the whole dose curve; as a rule, active = well fitted curve in the direction sought with a large enough effect in the repeat runs; inconclusive = weak or mixed curves; inactive = no such curve, though single readings can be large; an effect the other way counts as inactive or inconclusive.

Tests used:
[1] = target: Thyrotropin receptor (Homo sapiens) (UniProt P16473); experiment: qHTS assay to identify small molecule agonists of the thyroid stimulating hormone receptor (TSHR) signaling pathway (AID 1224843; calls by dose curve; note: nearly all actives have a fitted effect of over 45% in size); settings: TSHR-HEK293 cells, cAMP HTRF, agonist mode, 30 min; series mostly up to 92.4 µM
How it was run: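 TSHR-expressing HEK293 cells (800 per well) were exposed to compounds for 30 min at room temperature. cAMP was then detected by HTRF competition with cAMP-d2 and anti-cAMP cryptate, read after 1 h at room temperature. Fifteen concentrations, triplicate.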

[2] = qHTS assay to identify small molecule agonists of the hypoxia (HIF-1) signaling pathway - cell viability counter screen (AID 1224844; calls by dose curve; note: nearly all actives have a fitted effect of over 50% in size); settings: HRE-bla ME-180 viability, CellTiter-Glo luminescence, 17 h; series mostly up to 76.8 µM
How it was run: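 HRE-bla ME-180 cells, 2,000/well in 0.5% dialyzed FBS medium, treated 17 h at 37C with compounds. Viability read in the same wells as the bla reporter, by CellTiter-Glo luminescence after 30 min at room temperature.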

[3] = qHTS assay to identify small molecule agonists of H2AX (AID 1224845; active = well fitted activation curve with a large enough effect in the signal ratio in the repeat runs, not every such curve was filed as active; the % refers to the signal ratio); settings: CHO-K1 phospho-H2AX Ser139 HTRF, 3 h; series mostly up to 154 µM
How it was run: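 Wild-type CHO-K1 cells plated overnight, then exposed 3 hr at 37C to compounds at 15 concentrations (0.76% DMSO). Lysed, then HTRF anti-pH2AX(S139)-cryptate/anti-H2AX-d2 detection after 24 hr at room temperature; emissions 665 and 620 nm.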

[4] = qHTS assay to identify small molecule agonists of the hypoxia (HIF-1) signaling pathway (AID 1224846; active = well fitted activation curve with a large enough effect in the signal ratio in the repeat runs, not every such curve was filed as active; the % refers to the signal ratio); settings: HRE-bla ME-180 cells, beta-lactamase ratio, 17 h; series mostly up to 76.8 µM
How it was run: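 HRE-bla ME-180 beta-lactamase reporter cells in medium with 0.5% dialyzed FBS, pre-incubated 5 h then exposed to compounds 17 h at 37C, 5% CO2; reporter induction read with CCF4-AM FRET substrate.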

[5] = qHTS assay to identify small molecule agonists of H2AX - cell viability counter screen (AID 1224847; calls by dose curve; note: top concentration of the series differs between compounds; nearly all actives have a fitted effect of over 30% in size); settings: CHO-K1 viability, CellTiter-Glo luminescence, 3 h; series mostly up to 154 µM
How it was run: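 After overnight plating of 1000 CHO-K1 cells per well, a 15-concentration compound series was applied for 3 hr at 37C. Luminescence from CellTiter-Glo, read following 30 min at room temperature, reflected cell viability.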

[6] = qHTS assay to identify small molecule antagonists of the estrogen related receptor (ERR) signaling pathway from Tox21 library (AID 1224848); settings: ERR reporter cell line, luciferase antagonist mode, 18 h; series mostly up to 92.4 µM; note: nearly all actives have a fitted effect of over 50% in size; note: potency is the fitted concentration of half-maximal effect
How it was run: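 Cells: ERR line, 2,000/well; 6 h preincubation 37 C/5% CO2. Cpd in DMSO via pin tool; 18 h, 37 C. ONE-Glo, 30 min RT, luminescence.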

[7] = qHTS assay to identify small molecule agonists of the estrogen related receptor (ERR) signaling pathway from Tox21 library (AID 1224849; calls by dose curve; note: nearly all actives have a fitted effect of over 15% in size); settings: ERR reporter cell line, ONE-Glo luciferase, 18 h; at 92.4 µM (top of the series) unless noted
How it was run: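 ERR reporter cells (NTP line) pre-incubated 6 hours at 37 C, then exposed to compounds for 18 hours at 37 C. ONE-Glo luciferase luminescence was read after 30 minutes at room temperature.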

[8] = qHTS RealTime-Glo MT Cell Viability Assay in HepG2 cells - 24 hour (AID 1224867); settings: RealTime-Glo luminescence; series mostly up to 76.8 µM; note: nearly all actives have a fitted effect of over 50% in size
How it was run: (§1)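 HepG2 cells were seeded at 600 cells/well together with NanoLuc luciferase and a cell-permeant prosubstrate, preincubated 5 h at 37 C/5% CO2, then pin-dosed with compounds in DMSO. Nonlytic luminescence from viable cells was read at each time point.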

[9] = qHTS RealTime-Glo MT Cell Viability Assay in HEK293 cells - 32 hour (AID 1224868); settings: RealTime-Glo luminescence; series mostly up to 76.8 µM; note: nearly all actives have a fitted effect of over 50% in size; note: potency is the fitted concentration of half-maximal effect; for activity change, negative = cytotoxic: top concentration of the series differs between compounds
How it was run: (§2)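 HEK293 cells were seeded at 600 cells/well together with NanoLuc luciferase and cell-permeant prosubstrate, preincubated 5 h at 37 C/5% CO2, then given compound in DMSO by pintool. Luminescence from viable-cell prosubstrate reduction was read repeatedly over 40 h.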

[10] = A CellTox Green Cytotoxicity Assay to monitor cytotoxicity in HEK293 cells - 0 hour (AID 1224869); settings: CellTox Green fluorescence; series mostly up to 76.8 µM; note: nearly all actives have a fitted effect of over 50% in size
How it was run: (§3)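 HEK293 cells, 600/well, were preincubated 5 hours and then exposed to compounds at 37 C for up to 40 hours. A cell-impermeant cyanine dye staining dead-cell DNA was read by fluorescence at 0, 8, 16, 24, 32 and 40 h time points.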

[11] = qHTS RealTime-Glo MT Cell Viability Assay in HepG2 cells - 40 hour (AID 1224870); settings: RealTime-Glo luminescence; series mostly up to 76.8 µM; note: nearly all actives have a fitted effect of over 50% in size
How it was run: (§4)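 HepG2 cells mixed with RealTime-Glo MT reagents (NanoLuc plus cell-permeant prosubstrate) were seeded at 600 cells/well, incubated 5 h at 37 C/5% CO2, then pinned with compounds in DMSO; nonlytic luminescence tracked viability during 40 h treatment.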

[12] = A CellTox Green Cytotoxicity Assay to monitor cytotoxicity in HEK293 cells - 40 hour (AID 1224871); settings: CellTox Green fluorescence; series mostly up to 76.8 µM; note: nearly all actives have a fitted effect of over 45% in size
How it was run: as §3

[13] = qHTS RealTime-Glo MT Cell Viability Assay in HEK293 cells - 16 hour (AID 1224872); settings: RealTime-Glo luminescence; series mostly up to 76.8 µM
How it was run: as §2

[14] = qHTS RealTime-Glo MT Cell Viability Assay in HepG2 cells - 8 hour (AID 1224873); settings: RealTime-Glo luminescence; series mostly up to 76.8 µM; note: nearly all actives have a fitted effect of over 55% in size
How it was run: as §4

[15] = qHTS RealTime-Glo MT Cell Viability Assay in HEK293 cells - 40 hour (AID 1224874); settings: RealTime-Glo luminescence; max response: stronger effect = lower value; note: nearly all actives have a fitted effect of over 50% in size; note: potency is the fitted concentration of half-maximal effect
How it was run: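 600 cells/well were plated with the nonlytic NanoLuc/prosubstrate reagent, pre-incubated 5 h, then given 23 nL of compound in DMSO. Incubation at 37 C for 40 h, with luminescence from viable-cell-reduced substrate read repeatedly from 0 h.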

[16] = A CellTox Green Cytotoxicity Assay to monitor cytotoxicity in HEK293 cells - 24 hour (AID 1224875); settings: CellTox Green fluorescence; series mostly up to 76.8 µM; note: nearly all actives have a fitted effect of over 45% in size
How it was run: as §3

[17] = A CellTox Green Cytotoxicity Assay to monitor cytotoxicity in HepG2 cells - 16 hour (AID 1224876); settings: CellTox Green fluorescence; series mostly up to 76.8 µM; note: nearly all actives have a fitted effect of over 45% in size
How it was run: (§5)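 HepG2 cells, 600/well, preincubated 5 h with CellTox Green dye, then exposed to Tox21 compounds in DMSO at 37 C for up to 40 h. Dead-cell DNA fluorescence read at the indicated time point.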

[18] = qHTS RealTime-Glo MT Cell Viability Assay in HepG2 cells - 32 hour (AID 1224877); settings: RealTime-Glo luminescence; series mostly up to 76.8 µM; note: nearly all actives have a fitted effect of over 55% in size
How it was run: as §1

[19] = A CellTox Green Cytotoxicity Assay to monitor cytotoxicity in HepG2 cells - 24 hour (AID 1224878); settings: CellTox Green fluorescence; series mostly up to 76.8 µM; note: nearly all actives have a fitted effect of over 45% in size
How it was run: as §5

[20] = A CellTox Green Cytotoxicity Assay to monitor cytotoxicity in HepG2 cells - 40 hour (AID 1224879); settings: CellTox Green fluorescence; series mostly up to 76.8 µM; note: nearly all actives have a fitted effect of over 40% in size; note: potency is the fitted concentration of half-maximal effect
How it was run: as §5

Chain of Thyrotropin receptor (Homo sapiens) (P16473 whole entry, looked up): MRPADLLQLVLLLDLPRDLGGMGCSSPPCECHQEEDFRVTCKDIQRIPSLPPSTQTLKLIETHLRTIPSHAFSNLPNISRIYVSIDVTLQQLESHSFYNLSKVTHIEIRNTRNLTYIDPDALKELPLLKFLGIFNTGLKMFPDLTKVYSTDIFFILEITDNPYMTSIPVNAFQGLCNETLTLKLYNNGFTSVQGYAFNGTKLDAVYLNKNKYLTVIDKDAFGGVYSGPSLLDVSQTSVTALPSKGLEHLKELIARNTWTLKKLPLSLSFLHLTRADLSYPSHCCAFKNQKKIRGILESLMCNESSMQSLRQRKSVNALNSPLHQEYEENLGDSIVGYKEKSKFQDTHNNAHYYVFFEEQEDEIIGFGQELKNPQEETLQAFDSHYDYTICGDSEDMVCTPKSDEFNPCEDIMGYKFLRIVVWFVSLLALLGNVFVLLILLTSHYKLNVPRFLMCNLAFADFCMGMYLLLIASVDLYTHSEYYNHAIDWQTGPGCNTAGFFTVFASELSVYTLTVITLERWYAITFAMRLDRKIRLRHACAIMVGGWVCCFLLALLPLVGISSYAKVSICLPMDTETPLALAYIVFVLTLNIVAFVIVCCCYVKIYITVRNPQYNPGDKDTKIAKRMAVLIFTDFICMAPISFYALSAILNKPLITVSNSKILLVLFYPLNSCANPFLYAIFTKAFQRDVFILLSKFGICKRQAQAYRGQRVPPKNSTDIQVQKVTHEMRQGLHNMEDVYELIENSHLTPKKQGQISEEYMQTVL

C=CC(C)(O)CCCC(C)CCCC(C)CCCC(C)C (stereo not drawn)
Potency [1]: inactive
Potency [2]: inactive
Potency [3]: inactive
outcome [4]: inactive
Potency [5]: inactive
Potency [6]: inactive
activity change, positive = activation [7]: -0.948%
Potency [8]: inactive
Potency [9]: inactive
Potency [10]: inactive
Potency [11]: inactive
Potency [12]: inactive
Potency [13]: inactive
Potency [14]: inactive
max response [15]: 6.13%
Potency [16]: inactive
Potency [17]: inactive
Potency [18]: inactive
Potency [19]: inactive
Potency [20]: inactive

Cc1occc1C(=O)Nc1ccc(C(=O)N2CCC(F)(F)/C(=C\C(=O)N3CCC(N4CCCCC4)CC3)c3ccccc32)cc1
Potency [1]: inactive
Potency [2]: inactive
Potency [3]: inactive
outcome [4]: inactive
Potency [5]: inactive
Potency [6]: inactive
Potency [8]: inactive
Potency [9]: 10.8 µM (active)
Potency [10]: inactive
Potency [11]: inactive
Potency [12]: inactive
Potency [14]: inactive
Potency [15]: 6.83 µM (active)
Potency [16]: inactive
Potency [17]: inactive
Potency [18]: inactive
Potency [19]: inactive
Potency [20]: 15.3 µM (active)

NC(=O)Nc1ccc(Cl)cc1
Potency [1]: inactive
Potency [2]: inactive
Potency [3]: inactive
outcome [4]: inactive
Potency [5]: inactive
Potency [6]: inactive
Potency [8]: inactive
Potency [9]: inactive
Potency [10]: inactive
Potency [11]: inactive
Potency [13]: inactive
Potency [14]: inactive
max response [15]: -8.17%
Potency [18]: inactive

C=CCCCCCCCCCCCCCCCC
activation [1]: -8.53% [at 8.39 µM]
activity change, negative = cytotoxicity [2]: 3.26% [at 6.97 µM]
activation (H2AX phosphorylation) [3]: -2.87% [at 14 µM]
activation [4]: 0.0723% [at 7.01 µM]
activity change, negative = cytotoxicity [5]: 0.307% [at 14 µM]
activity, negative = inhibition [6]: 6.89% [at 8.39 µM]
activity change, negative = cytotoxic [9]: -11.9% [at 6.97 µM]
cytotoxicity [10]: -3.01% [at 6.97 µM]
activity change, negative = cytotoxic [11]: 26.4% [at 6.97 µM]
cytotoxicity increase [12]: -6.74% [at 6.97 µM]
activity change, negative = cytotoxicity [13]: -3.07% [at 6.97 µM]
viability change, negative = cytotoxic [14]: -17.7% [at 6.97 µM]
max response [15]: -5.15%
activity change [16]: -1.9% [at 6.97 µM, stronger effect = higher value]
cytotoxicity increase [17]: -18.8% [at 6.97 µM]
activity change, negative = cytotoxic [18]: 7.54% [at 6.97 µM]
cytotoxicity [19]: -19.1% [at 6.97 µM]
cytotoxicity increase [20]: -20.6% [at 6.97 µM]

CO[C@H]1O[C@H](CO)[C@@H](O)[C@H](O)[C@H]1O
Potency [1]: inactive
Potency [2]: inactive
Potency [3]: inactive
outcome [4]: inactive
Potency [5]: inactive
activity change, positive = activation [7]: 10.5%
Potency [8]: inactive
Potency [9]: inactive
Potency [10]: inactive
Potency [11]: inactive
Potency [12]: inactive
Potency [13]: inactive
Potency [14]: inactive
max response [15]: 5.92%
Potency [17]: inactive
Potency [18]: inactive
Potency [19]: inactive
Potency [20]: inactive

CC(=O)[C@H]1CC[C@H]2[C@@H]3C[C@H](C)C4=CC(=O)CC[C@]4(C)[C@H]3[C@@H](O)C[C@]12C
Potency [1]: inactive
Potency [2]: inactive
Potency [3]: inactive
outcome [4]: inactive
Potency [5]: inactive
Potency [6]: 26.6 µM (active)
Potency [8]: inactive
Potency [10]: inactive
Potency [11]: inactive
Potency [12]: inactive
Potency [14]: inactive
Potency [17]: inactive
Potency [18]: inactive
Potency [19]: inactive
Potency [20]: inactive
